Only some compounds are listed: those with a hit (about 2.8% of all), similar ones and a draw of the others.
HSV augment: enhancers of HSV replication in host cells, fold increase, host cell viability | HSV replication augmentation in cells | maximum fold increase | 220,000 tested, 0.005% active; in the data active = maximum fold increase above about 1.5; tested in PC3 cells
EP2 modulator: EP2 receptor modulators, cAMP readout, primary screen, cell-based, HTRF cAMP, PGE2 stimulation. Prostaglandin E2 receptor EP2 subtype (Homo sapiens), P43116. EP2-expressing cells, cAMP HTRF FRET, PGE2 co-stimulation. induction, % at 25 µM. 260,000 tested, 0.83% active. AID 940, 2007;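 active = compounds whose cAMP rise, as percent of the full-agonist control response, exceeds 60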;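 also: rat C6 glioma line stably carrying human EP2 under a CMV promoter; the protocol text gives 20 µM as final concentration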
p47phox inh: p47phox/p22phox peptide binding inhibitors, primary screen, biochemical, uHTS, NADPH oxidase regulatory subunit; inhibition, % at 24.7 µM; Neutrophil cytosol factor 1 (Homo sapiens), P14598; fluorescence polarization, 2 h; 220,000 tested, 0.53% active;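 active = inhibition above about 30%, limit read from the data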
Target sequence (P14598 whole entry, looked up): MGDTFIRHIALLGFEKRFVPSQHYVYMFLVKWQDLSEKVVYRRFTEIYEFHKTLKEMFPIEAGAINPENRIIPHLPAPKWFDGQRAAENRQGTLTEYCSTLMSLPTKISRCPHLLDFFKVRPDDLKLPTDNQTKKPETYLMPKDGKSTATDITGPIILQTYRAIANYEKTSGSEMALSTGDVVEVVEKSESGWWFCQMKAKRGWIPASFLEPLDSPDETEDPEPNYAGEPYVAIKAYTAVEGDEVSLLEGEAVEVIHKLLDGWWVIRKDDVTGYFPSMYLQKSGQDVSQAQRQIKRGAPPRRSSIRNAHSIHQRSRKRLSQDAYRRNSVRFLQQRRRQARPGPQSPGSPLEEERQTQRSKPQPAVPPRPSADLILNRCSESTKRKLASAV
PGE2 EP2 inh: human EP2 receptor antagonists, primary screen, TR-FRET cAMP, C6 glioma cells | inhibition, % at 25 µM | 260,000 tested, 0.52% active | AID 1422, 2008 | C6 glioma cells expressing human EP2; cells stimulated with saturating PGE2;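 active = percent inhibition above 40 after rounding to a whole number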;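 also: rat C6 glioma host cells with rolipram phosphodiesterase inhibitor present; the protocol text gives 20 µM as final concentration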
Furin inh: human furin inhibitors, primary screen, biochemical, fluorescence intensity. P09958. purified furin, fluorogenic substrate cleavage. inhibition, % at 20 µM or 30 µM. 220,000 tested, 0.061% active; in the data active = inhibition above about 25%
Wee1 stabilizer: Wee1 degradation inhibitors, primary screen, cell-based, HeLa, Wee1K328M-luciferase, luminescence. AID 1321, 2008. HeLa Luc-Wee1K328M stability; 100% = proteasome inhibitor MG132 effect. reporter increase, % at 5 µM. 220,000 tested, 1.2% active;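 active = activation above the mean of all tested compounds plus 3 SD, set per screening run, cut at about 8.8% in these data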;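 also: cells exposed to compound for 20 h before luminescence read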
EP2 confirm: cAMP induction in EP2, EP4, beta2-AR and parental cells, confirmation, counter-screen for EP2 modulator project, cell-based, five parallel assays, C6 glioma, HEK293 | shares compounds with EP2 modulator | cAMP HTRF induction; plus low (about EC15) PGE2 agonist | calls only at 20 µM (by protocol) | 1,300 tested, 47% active | AID 1080, 2008;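 active = cAMP induction above 50% in the main assay while under 30% in all four parallel counter assays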;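 also: rat C6 glioma cells stably expressing human EP2 receptor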
Numbers stand for hits; 0 = inactive; - = no result shown; + = active, no number.

SMILES	HSV augment	EP2 modulator	p47phox inh	PGE2 EP2 inh	Furin inh	Wee1 stabilizer	EP2 confirm
CC1CC2=C(C(=O)O1)C(c1ccccc1)Nc1ccccc1N2 (centres undefined)	0	0	0	0	0	0	-
CC1CC(C)CN(C(=O)Cn2nc(-c3cccs3)cc(N)c2=O)C1 (centres undefined)	-	0	-	0	-	-	-
Brc1ccc(Cn2c(-c3ccc(Br)o3)nc3ccccc32)o1	0	67.7	0	0	0	0	+
O=C(O)c1csc(N/N=C/c2ccc(Br)cc2)n1	0	72.8	0	0	0	0	0
COC(=O)c1sc2nc(N3CCCCC3)c3c(c2c1N)CCCC3	0	74.4	0	0	0	0	0
O=c1c2ccccc2c(-c2ccccc2)nn1-c1ccc(Cl)c(Cl)c1	0	70.4	0	0	0	0	0
Cc1ncsc1C(=O)N1CCC(C(=O)c2nc3ccccc3s2)CC1	-	0	-	-	-	-	-
COC(=O)c1ccc(CSc2ncnc3c2oc2ccccc23)o1	0	65.6	0	0	0	0	0
Cc1cc(C(=O)CSc2nc(N)cc(=O)[nH]2)ccc1F	-	0	-	0	-	-	-
CCCOC(=O)c1ccc(NC(=O)c2cn(CC)c3nc(C)ccc3c2=O)cc1	-	67.2	0	-	0	0	0
Cc1cccc(NC(=O)CSc2nc3cc(C)cc(C)c3cc2C#N)c1	-	0	-	0	-	-	-
Clc1ccccc1Cn1c(/C=C/c2ccco2)nc2ccccc21	0	70.6	0	0	0	0	0
CCOP(=O)(OCC)c1nc(-c2ccc(F)cc2)oc1NCc1ccccc1	0	72.4	0	0	0	0	+
CCn1c(SCC(=O)N2CCCC(C)C2)nnc1-c1ccoc1C (centres undefined)	-	0	-	0	-	-	-
Cc1ccc(C)c(CN2C(=O)C(C)Oc3ccc(C)cc32)c1 (centres undefined)	0	79.8	0	0	0	0	+
CCn1c(=O)n(CC(=O)N(C(C)C)C(C)C)c2cccnc21	-	0	-	-	-	-	-
O=C(Cc1ccccc1)Nc1ccccc1N1CCN(c2ccccc2)CC1	0	71.5	0	0	0	0	+
COc1ccc(C(=O)N/N=C(\c2ccccc2)c2ccccn2)cc1	0	0	0	0	0	0	-
Cc1cc(C)c(S(=O)(=O)N(C2=NCCS2)S(=O)(=O)c2c(C)cc(C)cc2C)c(C)c1	0	71	0	0	0	0	0
c1ccc(-c2csc3ncnc(N4CCOCC4)c23)cc1	0	0	0	0	0	0	-
CCP(=O)(c1cccc([N+](=O)[O-])c1)c1cccc([N+](=O)[O-])c1	0	0	0	0	0	0	-
O=C(NCCN1CCCC1=O)Nc1ccccc1	0	0	0	0	0	0	-
CSc1nc(NCc2ccco2)c2ccccc2n1	0	65.5	0	0	0	0	0
COc1ccc(OCC(=O)Nc2sc3c(c2C#N)CCCC3)cc1	-	0	-	0	-	-	-
CSc1nnc(-c2cc3c(s2)-c2ccccc2CC3)o1	0	75.9	0	0	0	0	+
SMILES	HSV augment	EP2 modulator	p47phox inh	PGE2 EP2 inh	Furin inh	Wee1 stabilizer	EP2 confirm
CCOC(=O)CSc1nnc(-c2ccccc2)n1-c1ccc(OC)cc1	-	0	-	0	-	-	-
CCOc1ccc(C(=O)NCC(=O)OCc2cc([N+](=O)[O-])cc3c2OCOC3)cc1OCC	0	0	0	0	0	0	-
CCn1ncc(CN(Cc2ccccc2OC)CC2CCCO2)c1C (centres undefined)	-	0	-	0	-	-	-
CCC(C)NC(=O)C1CCN(S(=O)(=O)c2ccc(OC)c(C)c2)CC1 (centres undefined)	-	0	-	0	-	-	-
CCSc1cc(N2CCOCC2)nc(-c2ccccc2)n1	0	65.1	0	0	0	0	+
Cn1ccnc1C1(O)CCN(C(=O)Cc2ccccc2)CC1	-	0	-	0	-	-	-
Cc1cc2c(=O)[nH]c(N)nc2nc1C	-	0	-	0	-	-	-
COC(=O)c1c(NC(=O)c2cccs2)sc2c1CCC(C)C2 (centres undefined)	0	64.4	0	0	0	0	0
CN(C)CCN(Cc1ccncc1)Cc1ccsc1	-	0	-	0	-	-	-
CC1=NOC(=O)/C1=C\c1ccc(-c2ccc(Cl)c(C(=O)O)c2)o1	0	0	0	0	0	0	-
COc1ccc2c(COC(=O)c3n[nH]c4ccccc34)cc(=O)oc2c1	0	74.5	0	0	0	0	0
COCCn1c(SCC(=O)Nc2cccc(Cl)c2)nnc1C(C)C	-	0	-	0	-	-	-
CCCCOP(=O)(OCCCC)C(Nc1ccccc1)c1ccc2c(c1)OCO2 (centres undefined)	0	70	0	0	0	0	0
Cc1ccc2cc(CN(CCN(C)C)C(=S)NCCc3ccccc3)c(=O)[nH]c2c1	-	0	-	0	-	-	-
COc1ccc(N2C(=O)c3ccccc3C2=O)cc1	0	0	0	0	0	0	-
CCCCOC(=O)c1ccc(N=Nc2c(C)c(C#N)c(O)[nH]c2=O)cc1	0	0	0	0	0	0	-
CCc1nn(CC(N)=O)c(=O)c2cc3occc3n12	-	0	-	0	-	-	-
COc1ccc(C)cc1NC(=O)CSc1nc2cc3c(cc2cc1C)OCO3	-	0	-	0	-	-	-
CC(Sc1ccc2ccccc2n1)C(=O)O (centres undefined)	-	97	0	-	0	0	0
CCn1c(=NC(=O)c2ccc(S(=O)(=O)N(C)C)cc2)sc2cccc(OC)c21	0	76	0	0	0	0	0
CSc1ccccc1NC(=O)CN(C)Cc1cccc(Cl)c1	0	66.2	0	0	0	0	+
CC1=C(C#N)CCC(=O)N1Cc1c(F)cccc1Cl	0	0	0	0	0	0	-
COC(=O)Cn1cnc2sc(C)c(-c3ccc(C)c(C)c3)c2c1=O	-	0	-	0	-	-	-
CCOC(=O)N1CCC(=C2c3ccc(Cl)cc3CCc3cccnc32)CC1	0	0	0	0	0	0	0
COc1ccc(C(=O)O)cc1NC(=S)NC(=O)c1ccc(-c2ccc(Cl)cc2)o1	0	95.0	0	0	0	0	+

High-throughput results from PubChem BioAssay.
